Records with an inconclusive call do not appear. Where a call stands in place of a potency, no number is given. Values without a mark were called inactive. Calls of active or inactive are those of the source. Calls follow the shape of the dose curve; as a rule, active = well fitted cell-killing curve with a large enough effect in the repeat runs; inconclusive = weak or mixed curves, or effect the other way; inactive = flat fitted curve, though single readings scatter.
assay: cAMP Responsive Elements (CRE) small molecule agonists, cell-based qHTS assay: qHTS cell viability counter screen (AID 2060914); conditions: CRE-bla HEK293T viability, CellTiter-Glo luminescence, 5 h; series mostly up to 92.4 µM;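 also: viability read after 3 h of compound exposure; nearly all actives have a fitted effect of over 50% in size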
Excerpt: National Center for Advancing Translational Sciences [NCATS]
Division of Preclinical Innovation [DPI]
U.S. Environmental Protection Agency [EPA]
National Institutes of Environmental Health Sciences [NIEHS]
National Toxicology Program [NTP]
U.S. Food and Drug Administration [FDA]
CREB (cyclic-AMP Responsive Element Binding Protein) is a cellular transcription factor. It binds to certain DNA sequences called cAMP Responsive Elements (CRE) and regulates the transcription of the genes. […] This cell line can be used to find agonists/antagonists of the cyclic AMP signaling pathway. The activation of the report gene under culture conditions can be detected by fluorescence intensity. This cell line has been used to screen the Tox21 10K compound library to identify agonists that induce oxidative stress. The cytotoxicity of the Tox21 compound library against the CRE-bla cell line was tested in parallel by measuring the cell viability using CellTiter-Glo assay (Promega, Madison, WI) in the same wells.
Tox21 Assay Protocol Summary:
CRE-bla Hek 293T cells were suspended in assay medium (DMEM containing 10% dialyzed FBS, 0.1 mM NEAA, 1 mM sodium pyruvate and 25 mM HEPES) and dispensed at 2,000 cells/5 uL /well into 1536-well black wall/clear bottom plates using a Multidrop Combi (ThermoFisher Scientific, Waltham, MA) dispenser. After the assay plates were incubated at 37 C/5% CO2 for 18 hrs, 23 nL of compounds dissolved in DMSO, positive controls or DMSO only was transferred to the assay plate by a pintool workstation (Kalypsys, San Diego, CA). After the plates were incubated at 37 C/5% CO2 for 3 hrs, 1 uL of LiveBLAzer B/G FRET substrate (Invitrogen, Carlsbad, CA) was added to each well using Bioraptr Flying Reagent Dispenser (FRD, Aurora Discovery, San Diego, CA). The plates were incubated at room temperature for 2 h, then fluorescence intensities were measured using an Envision plate reader (PerkinElmer, Shelton, CT) at Excitation 405nm, Emission 460nm and 530nm. The % activity was determined from the ratio of 460nm/530nm. For cell viability readout that measures cytotoxicity, 4 uL /well of CellTiter-Glo reagent was added into the assay plates using Bioraptr FRD. After 30 min incubation at room temperature, the luminescence intensity in the assay plates was measured using a ViewLux (PerkinElmer, Shelton, CT) plate reader.

Row | Compound | Potency | activity change, negative = cytotoxicity
1 | CCCCC(CC)C(=O)OCCOCCOCCOCCOC(=O)C(CC)CCCC (stereo not given) | inactive | –
2 | C[N+]1(CC2COC(c3ccccc3)(C3CCCCC3)O2)CCCCC1 (stereo not given) | inactive | –
3 | C1=CCC(c2ccccc2)CC1 (stereo not given) | inactive | –
4 | CCCCC/C(=C\c1ccccc1)CO | inactive | –
5 | CC(=O)OC(C)(C)C1CC=C(C)CC1 (stereo not given) | inactive | –
6 | Cc1ccccc1N=Nc1ccc(N=Nc2c(O)ccc3ccccc23)c(C)c1 | inactive | –
7 | CCCCCCCCC(=O)O | inactive | –
8 | Cc1cc(OI)c(C(C)C)cc1-c1cc(C(C)C)c(OI)cc1C | inactive | –
9 | CC(O)(c1ccc(Cl)cc1)c1ccc(Cl)cc1 | inactive | –
10 | CCCCCOC(=O)CCC | inactive | –
11 | CC1CC(=O)CC(C)(C)C1 (stereo not given) | inactive | –
12 | CCN(CC)CCCC(C)Nc1c2ccc(Cl)cc2nc2ccc(OC)cc12 (stereo not given) | inactive | –
13 | Nc1ncnc(Nc2ccccc2)n1 | inactive | –
14 | CC(=O)OC(C)OC(C)=O | inactive | –
15 | Cc1cn[nH]c1 | inactive | –
16 | Oc1cc(O)c2c(c1)O[C@H](c1ccc(O)c(O)c1)[C@H](O)C2 | inactive | –
17 | CCCCCCCCCCCC(=O)N(C)CC(=O)O | – | 0.181% [at 8.39 µM]
18 | c1ccc(CCCc2ccccn2)cc1 | inactive | –
19 | COC(OC)OC | inactive | –
20 | O=C(O)Cc1cccc(-c2cc(CCCCCCc3ccc(O[C@H]4O[C@H](CO)[C@@H](O)[C@H](O)[C@@H]4O)c(-c4cccc(CC(=O)O)c4)c3)ccc2O[C@H]2O[C@H](CO)[C@@H](O)[C@H](O)[C@@H]2O)c1 | – | 10.9% [at 0.349 µM]

Row | Compound | Potency | activity change, negative = cytotoxicity
21 | CCCCCC1CCC(=O)O1 (stereo not given) | inactive | –
22 | CCOCC(O)COc1ccc(NC(=O)CC[S+](C)C)cc1 (stereo not given) | inactive | –
23 | CCCSS/C(CCO)=C(\C)N(C=O)Cc1cnc(C)nc1N | inactive | –
24 | Nc1cc([N+](=O)[O-])ccc1C(=O)O | inactive | –
25 | COC(=O)C1=C(C)NC(C)=C(C(=O)OCCCN2CCC(c3ccccc3)(c3ccccc3)CC2)C1c1cccc([N+](=O)[O-])c1 (stereo not given) | inactive | –
26 | CC12CCC(CC1)C(C)(C)O2 | inactive | –
27 | CC1CCC(C(C)(C)S)C(=O)C1 (stereo not given) | inactive | –
28 | CC(C)c1ccc2oc3nc(N)c(C(=O)O)cc3c(=O)c2c1 | inactive | –
29 | C[C@@H]1CCC[C@H](C)N1CCCC(O)(c1ccccc1)c1ccccn1 (stereo not given in full) | inactive | –
30 | CCC(C)(C)C1CCC(=O)CC1 | inactive | –
31 | c1ccc(Nc2ccccc2)cc1 | inactive | –
32 | CCC1=C(C)CN(C(=O)NCCc2ccc(S(=O)(=O)NC(=O)NC3CCC(C)CC3)cc2)C1=O (stereo not given) | inactive | –
33 | CCc1cccc(C)c1N(C(=O)C(=O)O)C(C)COC (stereo not given) | inactive | –
34 | CCNS(=O)(=O)c1ccc(C)cc1 | inactive | –
35 | CN1CCCC1 | inactive | –
36 | O=C(OCC1CO1)C1CCCCC1C(=O)OCC1CO1 (stereo not given) | inactive | –
37 | N#Cc1nc(Cl)c(Cl)c(Cl)c1Cl | inactive | –
38 | O=C1O[C@@H]2[C@@H](O)[C@H](O)O[C@@H]2[C@H]1O | inactive | –
39 | C/C(=C\C(C)CC(C)CC(C)C)C1CC(=O)OC1=O (stereo not given) | inactive | –
40 | Cc1ccc([N+](=O)[O-])c(N)c1 | inactive | –
